Results on 27 compounds are retold here after PubChem BioAssay AID640 (Columbia University Molecular Screening Center, 2007).

The term inhibition denotes the drop in the measured response relative to a control, in per cent.

About 200 (0.21%) of roughly 96,000 compounds were called active.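 How the source made its calls: active means inhibition at 2 µM at or above a set limit, the screen mean plus 3 SD (cut at about 24% in these data); inactive means the rest.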 Only a selection was taken, and actives are over-represented in it overall.

For the test, the target named is Tyrosine-protein phosphatase non-receptor type 22 (Homo sapiens) (UniProt Q9Y2R2). Description: PTPN22 phosphatase inhibitors, primary screen, biochemical, DiFMUP fluorescence, 2 µM (AID 640).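 Further: 0% = DMSO with enzyme and 100% = enzyme fully blocked by orthovanadate.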 The following applies: recombinant LYP catalytic domain, at 2 µM, stronger effect = higher value.
Chain of Tyrosine-protein phosphatase non-receptor type 22 (Homo sapiens) (Q9Y2R2 whole entry, looked up, the tested form may be a part): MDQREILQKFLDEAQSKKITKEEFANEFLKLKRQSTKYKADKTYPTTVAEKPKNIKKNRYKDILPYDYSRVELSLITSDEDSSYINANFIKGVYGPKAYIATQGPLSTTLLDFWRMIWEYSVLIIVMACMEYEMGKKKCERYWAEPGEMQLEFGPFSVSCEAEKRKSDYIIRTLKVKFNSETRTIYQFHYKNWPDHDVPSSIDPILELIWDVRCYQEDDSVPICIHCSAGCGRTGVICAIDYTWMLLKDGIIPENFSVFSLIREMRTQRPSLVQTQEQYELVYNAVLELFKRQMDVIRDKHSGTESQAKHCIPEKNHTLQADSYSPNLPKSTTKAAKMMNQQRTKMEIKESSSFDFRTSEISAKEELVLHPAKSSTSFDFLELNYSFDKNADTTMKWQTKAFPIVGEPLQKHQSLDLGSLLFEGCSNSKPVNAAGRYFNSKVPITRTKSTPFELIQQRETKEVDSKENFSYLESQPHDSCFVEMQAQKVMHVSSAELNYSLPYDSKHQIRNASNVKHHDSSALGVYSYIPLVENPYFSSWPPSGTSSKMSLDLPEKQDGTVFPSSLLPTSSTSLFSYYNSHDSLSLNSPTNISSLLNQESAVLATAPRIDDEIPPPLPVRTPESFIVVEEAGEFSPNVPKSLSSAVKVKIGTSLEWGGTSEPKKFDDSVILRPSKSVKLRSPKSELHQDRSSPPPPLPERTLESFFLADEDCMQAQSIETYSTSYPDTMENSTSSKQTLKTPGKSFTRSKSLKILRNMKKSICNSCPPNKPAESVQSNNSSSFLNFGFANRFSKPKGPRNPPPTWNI
Take `CC1(C)NC(=O)N(CCCCSc2ccc(Cl)cc2)C1=O`: the inhibition is 3.1% (inactive). In the case of `CCCCc1nnc(NC(=O)CS(=O)(=O)Cc2ccccc2)s1`, the inhibition was 3.6% (inactive). Consider `Cc1sc2nc(SCC(N)=O)n(C)c(=O)c2c1C`, for which the inhibition was -1% (inactive). In the case of `CCOC(=O)C1CN(S(=O)(=O)c2ccc(F)cc2)C1`, the inhibition is 8.4% (inactive). The result for `COC(=O)C1=C(Nc2ccc(C)cc2)C=C(C)C(C(=O)OC)C1c1ccc(F)cc1` (configuration not stated) reads -3.3% (inactive); that for `COC(=O)c1ccc(C2C(Oc3ccccc3C)C(=O)N2CCc2ccc(OC)c(OC)c2)cc1` (configuration not stated), -11.5% (inactive). For the compound `CSc1cc(C)n(-c2ccccc2C)c(=S)c1C(C)=O`, the inhibition is -1.3% (inactive). As to `Cc1cc2cc3c(N)[nH]nc3nc2cc1C`, the inhibition was -13.7% (inactive). The result for `CCOC(=O)c1nc(Nc2ccc(C(=O)OC)cc2)c2ccccc2n1` reads 1.7% (inactive); that for `Cc1oc(-c2ccccc2Cl)[n+]([O-])c1C`, -4.8% (inactive). As to `O=C(CNC(=O)OCc1ccccc1)Oc1cc2oc(=O)cc(-c3ccccc3)c2cc1Cl`, the inhibition is 7.8% (inactive). In the case of `O=C1CCCC2=C1C(c1ccccc1)n1c(s/c(=C/c3cccc(F)c3)c1=O)=N2` (configuration not stated), the inhibition was 3.1% (inactive).

Regarding `Cc1nnc(NC(=O)Nc2ccc(Cl)c(Cl)c2)s1`, the inhibition is 24.4% (active). As to `Cc1cccc(-n2ncc(C#N)c2-n2cccc2)c1`, the inhibition was -13.4% (inactive). As for `Cc1ccc(-n2c(C)cc(/C=N/Nc3ccc([N+](=O)[O-])cn3)c2C)c(C)c1`, the inhibition was 11.5% (inactive). For `N#CC1=C(N)N(c2ccc(F)cc2)C(=O)C1`, the inhibition was 7% (inactive). In the case of `c1ccc(-c2ccnc3nc(-n4cccc4)nn23)cc1`, the inhibition was 9.9% (inactive). In the case of `COc1ccc(OCC(=O)NN2Cc3ccccc3C2=N)cc1`, the inhibition is 8.2% (inactive).

Turning to `CCOC(=O)c1ccc(COC(=O)CCc2nc(-c3ccccc3)c(-c3ccccc3)o2)cc1`, the inhibition is 10.3% (inactive). `COc1cc(OC)cc(-c2cc3nc(C4CCN(C(=O)OC(C)(C)C)CC4)cc(=O)n3[nH]2)c1`: the inhibition is -4.9% (inactive). Consider `Fc1ccccc1COc1ccccc1CNCc1ccncc1`, for which the inhibition was 4.4% (inactive). The result for `CCOc1cc(C(=O)Nc2c(C)ccc3nsnc23)cc(OCC)c1OCC` reads -14.9% (inactive); that for `O=C(Nc1cccc(NC(=O)c2ccco2)c1)c1cnccn1`, -8.1% (inactive); that for `COc1ccc(Oc2c(Cl)cnn(-c3ccccc3)c2=O)cc1`, -10.1% (inactive). Regarding `CC(=O)c1c(C)[nH]c(C(=O)NCc2ccc(C)cc2)c1C`, the inhibition is 3.9% (inactive). For the compound `CCN1C(=O)/C(=C2/Sc3ccc(OC)cc3N2C)SC1=Nc1ccc(C)cc1`, the inhibition is -28% (inactive). Consider `Cc1cc2c(cc1C)N(C(=O)CN1C(=O)c3ccccc3C1=O)C(C)(C)c1ssc(=S)c1-2`, for which the inhibition was 2.3% (inactive).
